Screens deposited in PubChem BioAssay by National Center for Advancing Translational Sciences (NCATS).
A selection: hits, their analogues and other compounds. The true share with any hit is near 2%.
Rango dissoc inh – inhibitors of RanGTP-induced Rango-importin beta complex dissociation; Biochemical FRET Rango-importin beta, RanGTP-induced dissociation; O95149+P62826; AID 540253; Potency, µM (series often up to 46.1 µM), for the others: top-dose activity change, negative = inhibition; 340,000 tested, 0.071% active; calls by dose curve; also: % of control where 0% means no effect; nearly all actives have a fitted effect of over 45% in size
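Rango/importin beta premix (0.1/0.25 uM final), PBS + 1 mM DTT + 0.02% Tween-20 + 0.1% BSA; cpd 5 min RT; FRET pre-read; + RanGTP-RCC1 (0.6 uM Ran, 2 mM GTP, 0.2 uM RCC1); 45 min RT; FRET post-read, ex 430, em 486/530 nm.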
Abeta rescue – compounds reversing amyloid beta toxicity in yeast. 410,000 tested, 0.063% active. yeast expressing A-beta42, growth rescue, OD600, 48 h; response scale: 0% DMSO, 100% iron-clioquinol control. Potency, µM (highest dose often 46.1 µM), usual class: activators; also: nearly all actives have a fitted effect of over 55% in size
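Yeast A-beta toxicity model in growth medium with pinned compounds, 48 h at 30 C; growth read as absorbance at 600 nm. Normalized to FeCl3/clioquinol equimolar mix (positive) and DMSO (negative).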
aSyn yeast inh – alpha-synuclein toxicity inhibition in yeast | Yeast expressing alpha-synuclein, growth rescue, BacTiter-Glo, 24 h | Potency, µM (doses to about 46.1 µM), for inactives: at the highest dose growth rescue (activation), actives largely listed as activators | 370,000 tested, 0.14% active; also: % of control where 0% means no effect; nearly all actives have a fitted effect of over 65% in size
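Rescue of yeast growth: cells expressing toxic alpha-synuclein, induced in galactose at OD600 0.02, incubated with compound 24 h at 30 C. ATP luminescence quantified growth; inhibitors of toxicity appear as activators.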
TDP-43 yeast inh – rescues yeast growth from TDP-43 toxicity | TDP-43 expressing yeast growth rescue, BacTiter-Glo, 24 h | Potency, µM (doses to about 46.1 µM), without a hit: at the top dose growth rescue (activation), most hits filed as activators | 410,000 tested, 1.8% active; also: % of control where 0% means no effect; nearly all actives have a fitted effect of over 50% in size
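Growth rescue of TDP-43-toxic yeast measured as ATP luminescence (BacTiter-Glo). Cells grown to mid-log in raffinose, induced in galactose at OD600=0.02, exposed to compound 24 hr at 30 deg C.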
S-ASM inh – inhibitors of human secretory acid sphingomyelinase; placental ASM, HMU-PC fluorogenic substrate, 60 min; P17405; 340,000 tested, 0.006% active; Potency, µM (doses to about 57.5 µM), for the others: at the top dose activity change, negative = inhibition, usual class: inhibitors; AID 504937
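Human placenta-derived ASM preincubated with compound 10 min at room temperature, then reacted with 9 uM (final) fluorogenic HMU-PC substrate for 60 min at 37 C. Stop solution raises pH to 10; fluorescence read at Ex 386/Em 447 nm.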
Rango complex inh – prevents formation of the Rango-importin beta complex | AID 540263 | 340,000 tested, 0.031% active | Rango CFP/YFP FRET sensor + importin beta, 45 min | Q14974 | Potency, µM (series often up to 92.2 µM), for inactives: at the highest dose inhibition of complex formation; calls by dose curve;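 also: 0% = DMSO wells and 100% = buffer wells lacking importin beta; nearly all actives have a fitted effect of over 15% in size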
Target sequence (Q14974 whole entry, looked up): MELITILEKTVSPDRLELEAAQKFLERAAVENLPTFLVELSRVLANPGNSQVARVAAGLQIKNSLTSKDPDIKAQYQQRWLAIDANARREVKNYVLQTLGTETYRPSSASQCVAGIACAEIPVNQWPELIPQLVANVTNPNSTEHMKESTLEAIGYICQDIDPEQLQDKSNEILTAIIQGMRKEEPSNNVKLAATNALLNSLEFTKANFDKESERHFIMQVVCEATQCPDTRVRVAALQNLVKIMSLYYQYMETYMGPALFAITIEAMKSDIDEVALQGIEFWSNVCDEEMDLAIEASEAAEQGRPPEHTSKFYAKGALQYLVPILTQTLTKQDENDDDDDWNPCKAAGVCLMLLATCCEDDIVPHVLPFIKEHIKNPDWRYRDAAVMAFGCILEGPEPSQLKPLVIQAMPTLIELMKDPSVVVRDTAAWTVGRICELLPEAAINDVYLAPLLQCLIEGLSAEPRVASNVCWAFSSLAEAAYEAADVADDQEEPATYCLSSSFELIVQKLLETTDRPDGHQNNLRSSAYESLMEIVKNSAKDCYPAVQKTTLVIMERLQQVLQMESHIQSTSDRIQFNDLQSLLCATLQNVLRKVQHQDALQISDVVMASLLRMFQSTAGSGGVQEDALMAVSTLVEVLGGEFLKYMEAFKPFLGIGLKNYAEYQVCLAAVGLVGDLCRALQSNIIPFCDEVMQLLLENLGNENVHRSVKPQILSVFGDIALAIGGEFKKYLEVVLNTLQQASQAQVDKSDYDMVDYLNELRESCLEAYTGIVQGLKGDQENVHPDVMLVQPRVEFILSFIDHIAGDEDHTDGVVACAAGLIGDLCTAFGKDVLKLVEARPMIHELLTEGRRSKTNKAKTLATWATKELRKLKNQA
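FRET biosensor Rango (snurportin 1 IBB between N-terminal EYFP and C-terminal Cerulean), 50 nM in PBS/1 mM DTT/0.02% Tween-20/0.1% BSA, preincubated 5 min RT with compound; 0.125 microM importin beta added, 45 min RT, CFP/YFP FRET ratio read.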
* hit, by the source's call; i = inactive; ? = inconclusive; / = no result given; [ ] = another dose, or the depositor's remark. Unless noted, calls follow the shape of the dose curve; as a rule, active = well fitted curve in the direction sought with a large enough effect; inconclusive = small, poorly fitted or top-dose-only effect, or another doubt; inactive = no such curve, though single readings can be large; an effect the other way counts as inactive or inconclusive. Potency is read from the fitted curve at half-maximal effect.

SMILES | Rango dissoc inh | Abeta rescue | aSyn yeast inh | TDP-43 yeast inh | S-ASM inh | Rango complex inh
COc1cccc(-n2c(-c3ccoc3)nc3ccccc3c2=O)c1 | -2.5% | i | -3.7% | 17.7% | 1.6% | 0.5%
COc1ccc(-c2ccc3c(c2)CN(C(=O)C(C)(C)C)Cc2cnnn2-3)cc1 | / | i | 3.7% | 17.8µM* | / | /
Cc1ccccc1C(=O)Nc1cc(-c2ccc(Cl)cc2)nn1-c1ccccc1 | / | i | / | ? | / | /
Cc1ccccc1-n1c(-c2ccc([N+](=O)[O-])cc2)nc2ccccc2c1=O | -11.7% | i | 20µM* | ? | -2.1% | 1.8%
CC(=O)Nc1ccc(OC(=O)N2CCN(/[N+]([O-])=N/Oc3ccc([N+](=O)[O-])cc3[N+](=O)[O-])CC2)cc1 | / | / | -29.4% | / | / | /
O=C(c1ccco1)c1cn(Cc2ccc(Cl)cc2)c2ccccc12 | 5.4% | ? | 13.6% | 12.6µM* | -14.9% | 1.6%
COC(=O)C1=C(c2cc3ccccc3s2)C[C@@H]2CC[C@H]1N2C(=O)NCc1ccccc1 | -17.7% | i | 2.0% | ? | -7.2% | 1.1%
Nc1ccc(Cl)cc1C(=O)c1ccccc1Cl | -8.6% | i | ? | 20µM* | -5.6% | 0.6%
Cc1ccc(F)cc1NC(=O)c1ccc(Cn2nc(N3CCN(c4ccccc4)CC3)ccc2=O)o1 | / | i | / | 25.1µM* | / | /
COC(=O)C1=C(c2cc3ccccc3s2)C[C@@H]2CC[C@H]1N2C(=O)NCc1ccc(F)cc1 | -0.2% | i | ? | 10µM* | -4.6% | 1.1%
CCC(=O)CC(c1ccccc1)c1c(O)c2ccccc2sc1=O (stereo not drawn) | -7.2% | i | -17.3% | 25.1µM* | -2.5% | 0.1%
COc1cccc(-n2cnc3scc(-c4cccs4)c3c2=O)c1 | -8.5% | i | 9.0% | 17.8µM* | -2.7% | -1.7%
O=C(NCCc1ccc(F)cc1)C(=O)NCC(c1cccs1)S(=O)(=O)c1ccc(Cl)cc1 (stereo not drawn) | / | i | / | ? | / | /
OC1(c2ccc(Cl)cc2)CCN(Cc2c[nH]c3ccccc23)CC1 | -14.9% | i | 1.8% | ? | -2.3% | 5.3%
Cc1ccccc1N(CC(=O)NC1CCCC1)C(=O)c1csnn1 | -16.8% | i | -4.3% | -5.6% | 7.6% | 5.5%
Cc1nc2cc(OC(=O)N(C)Cc3cccc(-c4ccncc4)c3)ccc2s1 | / | i | 1.9% | 10µM* | / | /
Cc1cccc(C)c1-n1nnnc1C(c1cccs1)N1CCC(n2c(=O)[nH]c3ccccc32)CC1 (stereo not drawn) | / | i | 7.4% | 17.7% | / | /
NC(Cc1ccc(C(F)(F)F)cc1)c1csc(Nc2nncc3ccccc23)n1 (stereo not drawn) | / | i | -54.4% | ? | / | /
CC(C)(C)C(=O)N1Cc2cc(-c3ccccc3)ccc2-n2nncc2C1 | / | i | -5.0% | 13.2% | / | /
CC/C(CC(c1ccccc1)c1c(O)c2ccccc2oc1=O)=N\NC(N)=S (stereo not drawn) | -5.6% | i | -1.7% | ? | 3.1% | 7.3%
COc1ccccc1OCCCn1cc(C(=O)c2ccco2)c2ccccc21 | -9.6% | i | -4.3% | ? | -14.3% | -2.5%
ClCCN(CCCl)c1ccc(/C=C/c2sc3ccccc3[n+]2CCCCI)cc1 | / | / | -25.7% | / | / | /
COC(=O)C1=C(c2ccc(Cl)c(C(F)(F)F)c2)C[C@@H]2CC[C@H]1N2C(=O)NCCOc1ccccc1 | 10.9% | i | 1.5% | 22.4µM* | -3.6% | 4.5%
Nc1ccc(Cl)cc1C(=O)c1ccccc1 | 0.3% | i | 5.9% | -2.4%[0.397 µM] | -6.6% | 3.0%
CC12CC(=O)C3C(CCC4CC=CCC43C)C1CCC2=O (stereo not drawn) | ? | i | 8.8% | 10µM* | -0.6% | -2.3%
Cc1cccc(C)c1-n1nnnc1C(c1cccc2ccccc12)N1CCC(n2c(=O)[nH]c3ccccc32)CC1 (stereo not drawn) | / | i | -2.0% | 22.4µM* | / | /
COC(=O)C1=C(c2ccc(OC(F)(F)F)cc2)C[C@@H]2CC[C@H]1N2C(=O)NCCOc1ccccc1Cl | -7.3% | i | 10.3% | 28.2µM* | -17.3% | -2.0%
COC(=O)C1=C(c2ccc(Cl)c(C(F)(F)F)c2)C[C@@H]2CC[C@H]1N2C(=O)NCc1ccco1 | -6.1% | i | 1.4% | 22.4µM* | -14.0% | -0.1%
c1ccc(CN2CCN(Cc3ccc4ccccc4c3)CC2)cc1 | -0.1% | i | 7.8% | -4.4% | -1.1% | -1.1%
